Bioassay records from PubChem.
This is a sample that favours compounds with a hit; in the whole collection about 0.63% have one here.
GAA inh – qHTS Assay for Inhibitors of Human alpha-Glucosidase as a Potential Chaperone Treatment of Pompe Disease | purified human GAA, 4-MU-alpha-glucoside fluorescence | Potency, µM (highest dose often 76.9 µM), most hits filed as inhibitors | hit rate 0.005% among 200,000 | AID 1466, 2008
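Human alpha-glucosidase, 4 nM, pre-mixed with test compounds before 400 uM 4-methylumbelliferyl substrate; 20 min room temperature at pH 5.0. Fluorescence read after pH 10 stop; AC50 values from Hill-equation fits.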
GAA glycogen mod – qHTS Assay for Inhibitors and Activators of Human alpha-Glucosidase Cleavage of Glycogen; Lysosomal alpha-glucosidase (Homo sapiens), P10253; recombinant GAA, glycogen substrate, Amplex Red glucose oxidase fluorescence; Potency, µM (titrated, usually from 76.4 µM), hits mostly inhibitors; hit rate 0.38% among 300,000;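 further: the screen sought inhibitors and activators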
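qHTS, 1536-well; enzyme 4 nM final; cpd up to 77 uM; substrate bovine liver glycogen 30 ug; 50 mM citrate/phosphate pH 5.0, 0.01% Tween-20; 37 C, 40 min; Amplex Red detection 45 min RT; Hill fit → AC50.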
GAA spleen mod – qHTS Assay for Inhibitors and Activators of Human alpha-Glucosidase From Spleen Homogenate; AID 2112, 2009; human spleen homogenate, 4-MU-alpha-glucoside fluorescence; hit rate 0.006% among 240,000; Potency, µM (doses to about 79.9 µM), actives largely listed as inhibitors
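Enzyme source: human spleen homogenate, 1 ug/well. Buffer 50 mM citric acid/K phosphate pH 5.0, 0.01% Tween-20. 4-MU-alpha-glucoside 1 mM; 37 C x 40 min; NaOH/glycine stop; fluorescence.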
GALK inh – qHTS Assay for Inhibitors of Human Galactokinase (GALK) | P51570 | Purified GALK, Kinase-Glo residual ATP luminescence | Potency, µM (doses to about 57.5 µM), usual class: inhibitors | hit rate 0.007% among 270,000 | AID 1868, 2009
Target sequence (P51570 whole entry, looked up): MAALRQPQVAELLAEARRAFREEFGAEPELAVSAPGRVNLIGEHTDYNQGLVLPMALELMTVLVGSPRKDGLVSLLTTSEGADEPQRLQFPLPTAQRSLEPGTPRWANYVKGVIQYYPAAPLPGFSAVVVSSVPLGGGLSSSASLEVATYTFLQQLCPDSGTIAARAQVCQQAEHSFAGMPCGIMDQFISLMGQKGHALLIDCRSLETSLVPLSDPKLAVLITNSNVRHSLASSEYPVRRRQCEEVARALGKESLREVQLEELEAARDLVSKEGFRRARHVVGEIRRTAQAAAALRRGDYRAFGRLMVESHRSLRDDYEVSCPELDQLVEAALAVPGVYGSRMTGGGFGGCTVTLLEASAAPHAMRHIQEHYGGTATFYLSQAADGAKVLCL
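The enzyme phosphorylates galactose (100 uM) using ATP (35 uM); inhibition is detected as higher residual ATP, quantified by bioluminescence after 1 h reaction at room temperature, pH 8.0.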
PKM2 activator – qHTS Assay for Activators of Human Muscle isoform 2 Pyruvate Kinase | Pyruvate kinase PKM (Homo sapiens), P14618 | purified PKM2, Kinase-Glo ATP luminescence, activation; response scale: 0% is enzyme alone, no compound | Potency, µM (series often up to 57.5 µM), most hits filed as activators | hit rate 0.34% among 260,000; further: nearly all actives have a fitted effect of over 55% in size
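hPK-M2, >95% pure; 0.1 mM ADP / 0.5 mM PEP final; imidazole pH7.2 buffer w/ 7 mM MgCl2, 50 mM KCl; 1 h RT; Kinase-Glo lum. Intermediate enzyme activity for dual inhibitor/activator qHTS.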
Numbers stand for hits; . = inactive; ? = inconclusive; / = no result shown; ! = a repeat was not active; [ ] = remark or other dose. The call rests on the fitted dose curve; in most records, active means well fitted curve in the direction sought with a large enough effect; inconclusive means small, poorly fitted or top-dose-only effect, or another doubt; inactive means no such curve, though single readings can be large; an effect the other way counts as inactive or inconclusive.

SMILES	GAA inh	GAA glycogen mod	GAA spleen mod	GALK inh	PKM2 activator
O=S(=O)(Nc1nc2ccccc2nc1NCc1ccco1)c1ccccc1	.	.	.	.	.
COc1cc(OC)cc(-c2nnc(Nc3nc4c(F)cccc4s3)o2)c1	?	.	.	.	7.1µM
Cc1ccc(CNC(=O)c2nc(-c3ccc(Cl)cc3)n3c2CCCCC3)cc1	/	.	/	/	/
CCOC(=O)c1c(-c2cccs2)csc1NC(=O)c1ccncc1	.	.	.	.	.
COc1ccccc1Cn1c(C2CC(=O)N(c3ccccc3OC)C2)nc2ccccc21 (centres undefined)	/	.	/	/	/
COc1ccccc1NS(=O)(=O)c1cc2c(cc1C)NC(=O)CO2	/	.	/	/	7.08µM
CCOC(=O)c1ccccc1NC(=O)CSc1ccc(-c2sc(-c3ccccc3)nc2C)nn1	/	.	/	/	/
C/C(=N\Nc1ccc(Cl)cc1)c1ccccn1	.	7.08µM	.	.	.
Cn1c(OCc2cccnc2)nc2c1c(=O)n(Cc1ccc(Br)cc1)c(=O)n2C	.	.	.	.	20µM
O=C(NCc1ccccc1Cl)C1CCN(S(=O)(=O)c2cccs2)CC1	/	.	/	.	10µM
N#Cc1nc(-c2cccs2)oc1NCc1ccccc1	?	?	.	.	.
O=C(O)c1ccc(N2C(=O)CC(SC(=NCc3ccc4c(c3)OCO4)Nc3ccccc3)C2=O)cc1 (centres undefined)	/	.	.	/	.
O=C(c1ccc2ccccc2c1)N1CCN(c2ccc(O)cc2)CC1	.	18µM	.	.	.
O=C1CC(=O)N(CCNc2ncc(C(F)(F)F)cc2Cl)C(=O)N1	.	.	.	.	.
CC(C)(C)NC(=O)C(c1ccncc1)N(Cc1ccc(F)cc1)C(=O)c1ccc(-c2ccccc2)[nH]1 (centres undefined)	.	.	.	.	28.2µM
Nc1ccc(S(=O)(=O)c2ccc(N)c(N)c2)cc1	.	.	.	.	28µM
O=C(/C=C1\C(=O)Nc2ccccc21)/C=C1\C(=O)Nc2ccccc21	.	.	.	.	1.41µM
CCN1C(=O)c2cccc3c(S(=O)(=O)Nc4nc(C)cs4)ccc1c23	.	.	.	.	4µM
COc1cccc(NS(=O)(=O)c2cc3[nH]c(=O)c(=O)[nH]c3cc2C)c1	/	.	/	.	/
CCOC(=O)c1c(-c2cccs2)csc1NC(=O)COC(=O)c1c(C)noc1C	.	.	.	.	14µM
O=C(NCc1ccccn1)C1CCN(S(=O)(=O)c2cccs2)CC1	.	.	.	.	?
O=C(CSc1nccc(=O)[nH]1)N1N=C2/C(=C/c3ccco3)CCCC2C1c1ccco1 (centres undefined)	.	.	.	.	?
CC(C)NC(=O)c1ccc(S(=O)(=O)N(C)C)cc1	.	.	.	.	.
Nc1cc(S(=O)(=O)c2ccc(O)c(N)c2)ccc1O	/	7.9µM	.	.	.
O=C(O)c1ccc(N=Cc2c(O)ccc3oc4c(c23)CCCC4)cc1	/	.	.	.	.
SMILES	GAA inh	GAA glycogen mod	GAA spleen mod	GALK inh	PKM2 activator
O=C1CC(Cc2ccccc2)C(=O)N1Cc1ccco1 (centres undefined)	.	.	.	.	28.2µM
O=C1C2Sc3[nH]c(=O)sc3C(c3ccccc3)C2C(=O)N1c1ccc(Cl)cc1 (centres undefined)	.	28.2µM	.	.	.
COc1ccccc1N1CCN(C(=O)c2ccc3c(=O)n(Cc4ccco4)c(=S)[nH]c3c2)CC1	.	.	.	.	1.12µM
O=C1Nc2ccccc2/C1=N\N=C\c1ccc(O)c(O)c1	.	6.3µM	.	.	.
CC(=O)NNc1nc2ccccc2s1	.	8.9µM	.	.	.
Cc1csc(SCC(=O)N2CCN(S(=O)(=O)c3ccccc3)CC2)n1	?	.	.	.	31.6µM
O=C(CSc1ccccc1)N1CCN(S(=O)(=O)c2ccccc2)CC1	/	.	/	.	2.82µM
Cc1csc(SCC(=O)N2CCN(S(=O)(=O)c3ccc(Cl)cc3)CC2)n1	.	.	.	.	?
COc1cccc(N2C(=O)CC(N3CCc4ccccc43)C2=O)c1 (centres undefined)	.	40µM	.	.	.
CCOc1ccc(NC(=O)c2cnn3c2NC(c2cccc(OC)c2)=CC3c2ccccc2)cc1 (centres undefined)	/	.	/	/	/
CCc1cccc(CC)c1NC(=S)NCCc1ccc(O)c(O)c1	.	?	.	.	22.4µM
CC(=O)Nc1ccc(N/C=C/C(=O)C(C)(C)C)cc1	.	.	.	.	.
O=C(NC(=S)N1CCN(c2ccc(F)cc2)CC1)c1cccs1	.	.	.	.	.
CCn1c(CNC(=O)c2ccc(OC)cc2)nnc1SCC(=O)Nc1ccc(F)cc1	/	.	/	/	/
CCn1c(SCC(=O)c2ccc(O)c(O)c2)nnc1-c1ccccc1OC	.	24.9µM	.	.	.
Cn1c(SCc2cccnc2)nc2c(c1=O)SCC2	.	.	.	.	28µM
CCOC(=O)Cc1csc(Nc2c(C)n(C)n(-c3ccccc3)c2=O)n1	.	10µM	.	.	.
CC(=O)Nc1ccc(NC(=O)CCc2nc3cccnc3n2Cc2cccs2)cc1	/	.	/	/	/
CCc1nnc(NC(=O)CSc2nc(C)c3c(c2C#N)CCCC3)s1	?	.	.	.	10µM
COCCNc1ncnc2c1cnn2Cc1ccccc1Cl	/	.	/	/	/
CC(=O)N1c2ccc(S(=O)(=O)NCC3CCC(C(=O)Nc4cccc(C)c4C)CC3)cc2CC1C (centres undefined)	/	.	/	/	/
Cc1cc(C)cc(OCC(=O)NCC(c2ccc(Cl)cc2)N2CCCCC2)c1 (centres undefined)	/	.	/	/	/
Cc1c(NC(=S)N/N=C/c2cc([N+](=O)[O-])ccc2O)c(=O)n(-c2ccccc2)n1C	.[15.4 µM]	.	.	.	.
C=Cc1ccc(Cn2c(C(=O)O)c(CNC3CCCCC3)c3ccc(OC)cc32)cc1	/	.	/	/	/
CC(=O)c1cccc(NC(=O)c2c(-c3ccccc3)c(-c3ccccc3)nn(C)c2=O)c1	/	.	/	/	/
SMILES	GAA inh	GAA glycogen mod	GAA spleen mod	GALK inh	PKM2 activator
CC1=C(c2ccc(C)cc2)S(=O)(=O)NC1=NCCCN1CCN(c2ccccc2F)CC1	/	.	/	/	/
CN(C)S(=O)(=O)c1ccc(C(=O)NCc2cccs2)cc1	.	.	.	.	6.3µM
Cc1ccc(NC(=O)Cn2nc(C)n3cccc3c2=O)c(C)c1	/	.	/	/	/
COc1ccc(C2=Nc3cccc4cccc(c34)N2)cc1	.	?	.	.	.
O=C1NN(c2ccc(F)c(Cl)c2)C(=O)/C1=C\c1cccc(OC(=O)c2cccs2)c1	.	?	.	.	.
c1ccc(Nc2cc(Nc3ccccc3)[nH]n2)cc1	.	28µM	.	.	.
CC(=O)OCC[N+](C)(C)C	.[15.4 µM]	9.9µM!	.	.	.
